PubChem BioAssay (NCATS)
Records with an inconclusive call do not appear. Calls of active or inactive are those of the source. The call rests on the fitted dose curve; in most records, active means well fitted curve in the direction sought with a large enough effect; inconclusive means small, poorly fitted or top-dose-only effect, or another doubt; inactive means no such curve, though single readings can be large; an effect the other way counts as inactive or inconclusive.

Assays:
[1] = molecular target: ATP-dependent 6-phosphofructokinase (Trypanosoma brucei brucei) (UniProt O15648); assay: qHTS Assay to Find Inhibitors of T. brucei phosphofructokinase: hit validation (AID 492961);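 further: luminescence reports ADP formed as PFK phosphorylates fructose-6-phosphate with ATP; on the % scale 0 is the no-effect control and ±100 the full control effect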
Summary of the method: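 Reaction: 0.1 M triethanolamine pH 8.0, 5 mM MgCl2, F6P 0.5 mM, ATP 0.1 mM, PFK 1.25 nM, 45 min RT. Read-out: ADP-Glo luminescence. Analysis: concentration-response fits, classed by r2 and efficacy.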

[2] = molecular target: Luciferin 4-monooxygenase (Photinus pyralis) (UniProt P08659); assay: Biochemical firefly luciferase enzyme assay for NPC (AID 624030);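 further: purified P. pyralis luciferase at 10 nM with luciferin and ATP substrate; 0% = DMSO and -100% = full luciferase inhibition by PTC124 control; nearly all actives have a fitted effect of over 70% in size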
Summary of the method: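 Counter-screen for direct inhibition of the luciferase enzyme by approved-drug library compounds, run at 10 nM enzyme in 50 mM Tris acetate (final). Luminescence was read within 5 min of enzyme-buffer addition and normalized to PTC124 versus DMSO (0%).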

[3] = qHTS profiling for inhibitors of Plasmodium falciparum proliferation (AID 504749); further: potency means the concentration at half of the fitted maximal effect;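 on activity, negative = inhibition: 0% = DMSO vehicle and full inhibition = artemisinin control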; on all read-outs here: nearly all actives have a fitted effect of over 60% in size; conditions: P. falciparum in erythrocytes, SYBR Green DNA, 72 h; for activity, negative = inhibition: at 28.7 µM (top of the series)
Summary of the method: (§1)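 Parasite proliferation within erythrocytes, 72 h exposure. Endpoint: SYBR Green I fluorescence after overnight lysis at room temperature. Controls: 0.29 uM artemisinin, DMSO.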

ATS189 = assay: as above; conditions: P. falciparum in erythrocytes, SYBR Green DNA, 72 h; series mostly up to 28.7 µM
Summary of the method: as §1

C2A = assay: as above; conditions: P. falciparum in erythrocytes, SYBR Green DNA, 72 h; series mostly up to 28.7 µM
Summary of the method: as §1

CP191 = assay: as above; conditions: P. falciparum in erythrocytes, SYBR Green DNA, 72 h; series mostly up to 28.7 µM
Summary of the method: as §1

CP192 = assay: as above; conditions: P. falciparum in erythrocytes, SYBR Green DNA, 72 h; series mostly up to 28.7 µM
Summary of the method: as §1

CP201 = assay: as above; conditions: P. falciparum in erythrocytes, SYBR Green DNA, 72 h; series mostly up to 28.7 µM
Summary of the method: as §1

CP215 = assay: as above; conditions: P. falciparum in erythrocytes, SYBR Green DNA, 72 h; series mostly up to 28.7 µM
Summary of the method: as §1

CP238 = assay: as above; conditions: P. falciparum in erythrocytes, SYBR Green DNA, 72 h; series mostly up to 28.7 µM
Summary of the method: as §1

CP268 = assay: as above; conditions: P. falciparum in erythrocytes, SYBR Green DNA, 72 h; series mostly up to 28.7 µM
Summary of the method: as §1

CP269 = assay: as above; conditions: P. falciparum in erythrocytes, SYBR Green DNA, 72 h; series mostly up to 28.7 µM
Summary of the method: as §1

CP286 = assay: as above; conditions: P. falciparum in erythrocytes, SYBR Green DNA, 72 h; series mostly up to 28.7 µM
Summary of the method: as §1

CP325 = assay: as above; conditions: P. falciparum in erythrocytes, SYBR Green DNA, 72 h; series mostly up to 28.7 µM
Summary of the method: as §1

CP329 = assay: as above; conditions: P. falciparum in erythrocytes, SYBR Green DNA, 72 h; series mostly up to 28.7 µM
Summary of the method: as §1

FAB9 = assay: as above; conditions: P. falciparum in erythrocytes, SYBR Green DNA, 72 h; series mostly up to 28.7 µM
Summary of the method: as §1

JCK = assay: as above; conditions: P. falciparum in erythrocytes, SYBR Green DNA, 72 h; series mostly up to 28.7 µM
Summary of the method: as §1

PC49 = assay: as above; conditions: P. falciparum in erythrocytes, SYBR Green DNA, 72 h; series mostly up to 28.7 µM
Summary of the method: as §1

[4] = molecular target: Ubiquitin carboxyl-terminal hydrolase 1 (Homo sapiens) (UniProt O94782); assay: Inhibitors of USP1/UAF1: Pilot qHTS (AID 504865); further: nearly all actives have a fitted effect of over 35% in size; further: potency means the concentration at half of the fitted maximal effect
Summary of the method: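 Deubiquitinase activity followed as kinetic rhodamine fluorescence release from 150 nM Ub-Rho. 1 nM USP1/UAF1 with compound, after 15 min room-temperature preincubation, in HEPES pH 7.8 buffer containing TCEP, EDTA, BSA and Tween-20.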

CP237 = assay: qHTS profiling for inhibitors of Plasmodium falciparum proliferation (AID 504749); further: nearly all actives have a fitted effect of over 60% in size; further: potency means the concentration at half of the fitted maximal effect;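 on activity, negative = inhibition: 0% = DMSO vehicle and full inhibition = artemisinin control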; conditions: P. falciparum in erythrocytes, SYBR Green DNA, 72 h; series mostly up to 28.7 µM
Summary of the method: as §1

Ubiquitin carboxyl-terminal hydrolase 1 (Homo sapiens), sequence (O94782 whole entry, looked up): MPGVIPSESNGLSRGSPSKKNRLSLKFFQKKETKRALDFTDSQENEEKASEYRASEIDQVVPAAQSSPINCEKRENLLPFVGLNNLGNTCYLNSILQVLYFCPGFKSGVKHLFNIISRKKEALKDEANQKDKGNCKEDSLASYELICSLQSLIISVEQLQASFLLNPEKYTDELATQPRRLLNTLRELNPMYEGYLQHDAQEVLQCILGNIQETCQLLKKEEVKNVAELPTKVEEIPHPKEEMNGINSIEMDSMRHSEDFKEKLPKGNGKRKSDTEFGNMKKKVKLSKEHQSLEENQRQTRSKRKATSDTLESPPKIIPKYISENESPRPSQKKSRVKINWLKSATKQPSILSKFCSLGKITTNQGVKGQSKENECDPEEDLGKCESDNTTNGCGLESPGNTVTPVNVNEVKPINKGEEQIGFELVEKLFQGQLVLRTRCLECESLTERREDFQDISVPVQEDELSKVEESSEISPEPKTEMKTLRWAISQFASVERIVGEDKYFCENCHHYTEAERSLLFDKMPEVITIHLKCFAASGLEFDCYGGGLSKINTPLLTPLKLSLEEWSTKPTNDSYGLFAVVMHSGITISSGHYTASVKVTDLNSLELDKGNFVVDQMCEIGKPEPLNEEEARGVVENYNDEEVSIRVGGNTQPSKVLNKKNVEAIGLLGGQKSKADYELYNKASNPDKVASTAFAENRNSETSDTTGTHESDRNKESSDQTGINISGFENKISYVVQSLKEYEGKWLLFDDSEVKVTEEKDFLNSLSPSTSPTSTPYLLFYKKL
ATP-dependent 6-phosphofructokinase (Trypanosoma brucei brucei), sequence (O15648 whole entry, looked up): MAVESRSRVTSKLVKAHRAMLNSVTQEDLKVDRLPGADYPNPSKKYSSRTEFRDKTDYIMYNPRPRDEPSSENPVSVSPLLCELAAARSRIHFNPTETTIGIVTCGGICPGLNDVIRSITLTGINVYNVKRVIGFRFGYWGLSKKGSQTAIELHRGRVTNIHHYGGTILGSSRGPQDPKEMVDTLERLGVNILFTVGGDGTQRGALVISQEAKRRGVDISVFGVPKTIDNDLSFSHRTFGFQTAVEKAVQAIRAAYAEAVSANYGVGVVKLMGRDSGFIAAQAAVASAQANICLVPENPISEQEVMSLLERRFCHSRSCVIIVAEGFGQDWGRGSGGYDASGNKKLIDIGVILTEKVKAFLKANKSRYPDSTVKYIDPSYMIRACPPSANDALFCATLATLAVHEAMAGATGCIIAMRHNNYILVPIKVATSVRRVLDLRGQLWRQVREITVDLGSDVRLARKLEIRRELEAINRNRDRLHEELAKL
Luciferin 4-monooxygenase (Photinus pyralis), sequence (P08659 whole entry, looked up): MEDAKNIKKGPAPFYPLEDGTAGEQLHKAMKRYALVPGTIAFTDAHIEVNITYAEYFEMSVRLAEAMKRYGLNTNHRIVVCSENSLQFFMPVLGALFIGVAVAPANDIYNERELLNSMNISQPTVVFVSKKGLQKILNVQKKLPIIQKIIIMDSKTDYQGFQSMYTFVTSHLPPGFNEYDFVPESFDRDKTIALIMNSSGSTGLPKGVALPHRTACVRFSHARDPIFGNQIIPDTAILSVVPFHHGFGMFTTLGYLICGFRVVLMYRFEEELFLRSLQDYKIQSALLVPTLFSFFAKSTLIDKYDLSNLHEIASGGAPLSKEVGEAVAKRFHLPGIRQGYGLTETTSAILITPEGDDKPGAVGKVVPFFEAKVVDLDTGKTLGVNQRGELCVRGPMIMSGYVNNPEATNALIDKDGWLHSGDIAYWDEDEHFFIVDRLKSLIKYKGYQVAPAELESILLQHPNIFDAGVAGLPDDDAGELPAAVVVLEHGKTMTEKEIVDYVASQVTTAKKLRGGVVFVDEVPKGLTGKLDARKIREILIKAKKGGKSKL

CCCCCCC(=O)O[C@H]1CC[C@H]2[C@@H]3CCC4CC(=O)C=C(C)[C@]4(C)[C@H]3CC[C@]12C (stereo partly specified)
active: Potency (CP286) 11.2 µM
inactive: outcome [1] | Potency [2] | activity, negative = inhibition ([3]; parasite line A) -7.1% | activity, negative = inhibition ([3]; parasite line B) -5.28% | Potency (ATS189) | Potency (C2A) | Potency (CP191) | Potency (CP192) | Potency (CP201) | Potency (CP215) | Potency (CP238) | Potency (CP268) | Potency (CP269) | Potency (CP325) | Potency (CP329) | Potency (FAB9) | Potency (JCK) | Potency (PC49)

CC(Cc1ccccc1)N(C)C (stereo unspecified)
inactive: outcome [1] | Potency [4] | Potency [2] | activity, negative = inhibition ([3]; parasite line A) 9.11% | activity, negative = inhibition ([3]; parasite line B) 11.3% | Potency (ATS189) | Potency (C2A) | Potency (CP191) | Potency (CP192) | Potency (CP201) | Potency (CP215) | Potency (CP237) | Potency (CP238) | Potency (CP269) | Potency (CP286) | Potency (CP325) | Potency (CP329) | Potency (FAB9) | Potency (JCK) | Potency (PC49)

CC1(C)[C@@H](C=C(Cl)Cl)[C@@H]1C(=O)OCc1c(F)c(F)cc(F)c1F
inactive: outcome [1] | Potency [4] | Potency [2] | activity, negative = inhibition ([3]; parasite line A) 3.24% | activity, negative = inhibition ([3]; parasite line B) 1.84% | Potency (ATS189) | Potency (C2A) | Potency (CP191) | Potency (CP192) | Potency (CP201) | Potency (CP215) | Potency (CP237) | Potency (CP238) | Potency (CP268) | Potency (CP269) | Potency (CP286) | Potency (CP325) | Potency (CP329) | Potency (FAB9) | Potency (JCK) | Potency (PC49)

C=CC[N+]1(C)CCC23c4c5ccc(O)c4O[C@H]2C(=O)CC[C@@]3(O)C1C5 (stereo partly specified)
inactive: outcome [1] | Potency [4] | Potency [2] | activity, negative = inhibition ([3]; parasite line A) 14% | activity, negative = inhibition ([3]; parasite line B) 14.5% | Potency (ATS189) | Potency (C2A) | Potency (CP191) | Potency (CP192) | Potency (CP201) | Potency (CP215) | Potency (CP237) | Potency (CP238) | Potency (CP268) | Potency (CP269) | Potency (CP286) | Potency (CP325) | Potency (CP329) | Potency (FAB9) | Potency (JCK) | Potency (PC49)

COc1ccc2c3c1O[C@H]1[C@@H](O)C=C[C@H]4C(C2)NCCC341 (stereo partly specified)
inactive: outcome [1] | Potency [4] | Potency [2] | activity, negative = inhibition ([3]; parasite line A) 7.6% | activity, negative = inhibition ([3]; parasite line B) -2.8% | Potency (ATS189) | Potency (C2A) | Potency (CP191) | Potency (CP192) | Potency (CP201) | Potency (CP215) | Potency (CP237) | Potency (CP238) | Potency (CP268) | Potency (CP269) | Potency (CP286) | Potency (CP325) | Potency (CP329) | Potency (FAB9) | Potency (JCK) | Potency (PC49)

C[C@]12CC[C@H]3[C@@H](CC[C@@]45O[C@@H]4C(=O)C(C#N)C[C@]35C)[C@@H]1CC[C@@H]2O (stereo partly specified)
inactive: outcome [1] | Potency [4] | Potency [2] | Potency (CP192) | Potency (CP201) | Potency (CP215) | Potency (CP237) | Potency (CP238) | Potency (CP268) | Potency (CP269) | Potency (CP286) | Potency (CP325) | Potency (CP329) | Potency (FAB9) | Potency (JCK) | Potency (PC49)

C[C@]12CCC3C(CC[C@]4(O)C[C@@H](O)CC[C@]34C=O)[C@@]1(O)CC[C@@H]2C1=CC(=O)OC1 (stereo partly specified)
inactive: Potency [4]

CC(C)CCC(=O)OC1CCC2C3CCC4=CC(=O)CC[C@]4(C)C3CC[C@]12C (stereo partly specified)
inactive: Potency [2] | Potency (CP192) | Potency (CP201) | Potency (CP215) | Potency (CP268) | Potency (CP269) | Potency (CP325) | Potency (CP329) | Potency (FAB9) | Potency (JCK) | Potency (PC49)
active: Potency ([3]; parasite line A) 10 µM | Potency (ATS189) 8.91 µM | Potency (CP191) 6.31 µM | Potency (CP237) 11.2 µM | Potency (CP286) 4.47 µM

CN(C)C1C(=O)C(C(N)=O)C(=O)C2(O)C(=O)C3C(=O)c4c(O)cccc4C(C)(O)C3C(O)C12 (stereo unspecified)
inactive: outcome [1] | Potency [2] | Potency (ATS189) | Potency (C2A) | Potency (CP191) | Potency (CP192) | Potency (CP201) | Potency (CP215) | Potency (CP238) | Potency (CP329) | Potency (FAB9) | Potency (JCK) | Potency (PC49)

CC1COC2=C1C(=O)C(=O)c1c2ccc2c1CCCC2(C)C (stereo unspecified)
active: Potency [4] 79.4 µM

C#CC1(O)C=CC2C3CCC4=CC(=O)CCC4C3CCC21CC (stereo unspecified)
inactive: outcome [1] | Potency [4] | Potency [2] | Potency (ATS189) | Potency (C2A) | Potency (CP238) | Potency (JCK)
active: Potency (CP191) 5.01 µM | Potency (CP215) 9.53 µM | Potency (CP237) 3.55 µM | Potency (CP268) 7.57 µM | Potency (CP325) 12 µM

CC1CC[C@@]2(NC1)OC1CC3C4CC[C@@H]5CC(O)CC[C@@]5(C)C4CC[C@]3(C)C1C2C (stereo partly specified)
inactive: outcome [1] | Potency [2] | Potency (ATS189) | Potency (C2A) | Potency (CP191) | Potency (CP192) | Potency (CP201) | Potency (CP215) | Potency (CP237) | Potency (CP238) | Potency (CP268) | Potency (CP269) | Potency (CP286) | Potency (CP325) | Potency (CP329) | Potency (FAB9) | Potency (JCK) | Potency (PC49)

CC(C)=CC1C(C(=O)OCc2coc(Cc3ccccc3)c2)C1(C)C (stereo unspecified)
inactive: outcome [1] | Potency [2] | Potency (ATS189) | Potency (C2A) | Potency (CP192) | Potency (CP201) | Potency (CP215) | Potency (CP237) | Potency (CP238) | Potency (CP268) | Potency (CP269) | Potency (CP286) | Potency (CP325) | Potency (CP329) | Potency (FAB9) | Potency (JCK) | Potency (PC49)
